# Reference: PubChem BioAssay AID651871 (Sanford-Burnham Center for Chemical Genomics, 2012)
# Several values for one entry are separate records, joined by “and”; a condition that tells them apart may be missing. Equal values may be shown once.
# Tested on: HL-1
# Experiment: protection of cardiomyocytes from stress damage, SAR follow-up, cell-based, panel, H9c2 and HL-1, ATP luminescence, set 2 (AID 651871);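 further: cells exposed to stressor for 2 h before ATP readout; reference of the scale not given here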
# Conditions: H9c2/HL-1 cardiomyocytes, H2O2 oxidative stress; with H2O2, run 4, at 79 µM (top of the series)
row,Structure (SMILES),activity (protection/inhibition)
1,CCOC(=O)c1cccc(NC(=O)CNC(=O)c2cc(-c3cc(OC)c(OC)c(OC)c3)nc3ccccc23)c1,25.9%
2,COc1ccc2c(c1OC)C(=O)N1c3ccccc3C(=O)N(Cc3cccc(Cl)c3Cl)C21 (centres undefined),8.81% and -13.3% and 3.82%
3,COc1cc(-c2cc(C(=O)Nc3cccc(C(=O)NCc4ccccc4)c3)c3ccccc3n2)cc(OC)c1OC,17.9%
4,COc1ccc2nc(-c3cc(OC)c(OC)c(OC)c3)cc(C(=O)NCC(=O)Nc3ccc(C(C)=O)cc3)c2c1,37.2% and 50%
